Screening results: PubChem, National Center for Advancing Translational Sciences (NCATS)
4-MU autofl – 4-MU region autofluorescence; AID 589; max dye-equivalent concentration, M; compound autofluorescence, 340/450 nm, 4-MU equivalents; active compounds read high; 11% of 59,000 active; in the data active = max dye-equivalent concentration above about 10 nM; inconclusive = mostly about 1.1 nM to 9.6 nM
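Compounds in 100 mM Tris, pH 8.0, incubated 15 min at room temperature, then fluorescence read at 340 nm excitation/450 nm emission. Signal converted to 4-MU dye-equivalent concentration using an on-plate six-point 4-MU standard curve.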
CRE Fsk mod – CRE-bla signaling modulation under forskolin stimulation. CHO CRE-bla reporter (cAMP response element driving beta-lactamase), forskolin EC10, beta-lactamase ratio. Potency, µM (highest dose often 38.2 µM), for inactives: top-dose activity change, negative = inhibition, usual class: activators. 2.5% of 71,000 active. AID 662; active = well fitted activation curve with a large enough effect in the signal ratio, with a control signal flat, not every such curve was filed as active; inconclusive = small, poorly fitted or top-dose-only effect, or effect the other way, or a change in a side signal; the % refers to the signal ratio; also: potency is read from the fitted curve at half-maximal effect; % of control where 0% means no effect
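Cells were plated overnight at 37 °C, exposed to compound titrations plus EC10 NKH 477 for 3 h, then given CCF4 dye for 2 h at room temperature. Blue/green (460/530 nm) ratio was converted to %Activity and AC50 values calculated.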
A350 fluor – A350 region autofluorescence | Compound autofluorescence, 340/450 nm, Alexa 350 dye-equivalents; active compounds read high | max dye-equivalent concentration, M | 11% of 59,000 active | AID 590; in the data active = max dye-equivalent concentration above about 10 nM; inconclusive = mostly about 1.1 nM to 9.6 nM
AID923 – qHTS Assay for Allosteric/Competitive Inhibitors of Caspase-1: Spectroscopic Profiling in AFC Spectral Region; compound fluorescence, AFC spectral region (405/520 nm); Potency, µM (series often up to 57.5 µM), for the others: top-dose fluorescence increase, most hits filed as activators; 1.1% of 75,000 active; AID 923, 2007; also: potency is read from the fitted curve at half-maximal effect; 0% is about no effect
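Compound autofluorescence profiled at 405 nm ex/520 nm em during kinetic caspase 1 run (50 nM enzyme, 5 uM Ac-WEHD-AFC, HEPES pH 7.5, 10 mM DTT). Titration up to 57 uM; baseline from regression intercept, normalized to AFC standard curve.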
HSD17B inh – HSD17B dehydrogenase inhibition | recombinant HSD17B10, NADH fluorescence kinetic | Potency, µM (titrated, usually from 57.1 µM), for inactives: at the top dose activity change, negative = inhibition, actives largely listed as inhibitors | 7.6% of 75,000 active;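 also: the protocol describes HADH2 (HSD17B10) and not the HSD17B4 of the title; potency is read from the fitted curve at half-maximal effect; % is scaled to controls: 0 for no effect and ±100 for the full control effect; nearly all actives have a fitted effect of over 70% in size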
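20 nM HADH2, pH 9.0 Tris/Tween; cpd preinc 15 min RT; start w/ 1 mM NAD+ + 90 uM b-hydroxybutyryl-CoA; kinetic fluor ex360/em450 q30s x 4 min; delta last-first.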
HADH2 inh – HADH2 (human) dehydrogenase inhibition | Q99714 | recombinant HADH2, NADH fluorescence, beta-hydroxybutyryl-CoA | Potency, µM (top dose mostly 57.1 µM), for the others: top-dose activity change, negative = inhibition, hits mostly inhibitors | 3.4% of 73,000 active | AID 886; also: potency is read from the fitted curve at half-maximal effect; % is scaled to controls: 0 for no effect and ±100 for the full control effect; nearly all actives have a fitted effect of over 60% in size
Target sequence (Q99714 whole entry, looked up, one chain of several): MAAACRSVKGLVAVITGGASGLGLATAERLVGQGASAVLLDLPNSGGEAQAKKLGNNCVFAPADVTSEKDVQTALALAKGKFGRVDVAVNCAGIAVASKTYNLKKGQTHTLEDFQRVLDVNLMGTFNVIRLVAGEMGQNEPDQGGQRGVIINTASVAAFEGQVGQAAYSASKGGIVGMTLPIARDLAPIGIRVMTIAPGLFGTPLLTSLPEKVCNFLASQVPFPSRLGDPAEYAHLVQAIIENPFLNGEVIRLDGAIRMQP
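Activity measured as NADH fluorescence gain (360/450 nm), taken as the change between first and last reads of a 4-min kinetic run. Conditions: pH 9.0 Tris buffer, 20 nM E. coli-expressed His-tagged enzyme, 1 mM NAD+, 90 uM beta-hydroxybutyryl-CoA; 15-min compound preincubation.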
* = called active by the depositor; [ ] = dose if it differs, or a comment. In the library only some 14% were active in any assay of this set; here they are far more common. Unless noted, calls follow the shape of the dose curve; as a rule, active = well fitted curve in the direction sought with a large enough effect; inconclusive = small, poorly fitted or top-dose-only effect, or another doubt; inactive = no such curve, though single readings can be large; an effect the other way counts as inactive or inconclusive.

Screening COc1ccccc1Nc1nc(N)nc(CSc2nc(C)cc(C)n2)n1 returned 4-MU autofl inactive, CRE Fsk mod 10µM*, A350 fluor inactive, AID923 2%, HSD17B inh -2% and HADH2 inh -1%.
COc1ccccc1N(C(=O)c1snc(C(N)=O)c1N)C(C(=O)NC1CCCC1)c1ccco1 (stereo not given) was read as 4-MU autofl 3.1e-07M*, CRE Fsk mod inconclusive, A350 fluor 4.7e-07M*, AID923 13%, HSD17B inh 32µM* and HADH2 inh -22%.
Screening Brc1ccc(-c2nc3ccccc3s2)s1 returned 4-MU autofl 5.1e-08M*, CRE Fsk mod inconclusive, A350 fluor 6.7e-08M*, AID923 0%, HSD17B inh 32µM* and HADH2 inh 4%.
CC12CCC(C(=O)NCc3ccc4c(c3)OCO4)(OC1=O)C2(C)C (stereo not given) was read as 4-MU autofl inactive, CRE Fsk mod -9%, A350 fluor inactive, AID923 -1%, HSD17B inh 11% and HADH2 inh 4%.
For O=c1[nH]c2cc(Cl)ccc2c(O)c1-c1cccc(Oc2ccccc2)c1 the results were CRE Fsk mod inconclusive, AID923 -3%, HSD17B inh 32µM* and HADH2 inh -13%.
For c1ccc(-c2cccc(N3CCCC4(CCNCC4)C3)c2)cc1 the results were 4-MU autofl inactive, CRE Fsk mod -8%, A350 fluor inactive, AID923 0%, HSD17B inh inconclusive and HADH2 inh 4%.
Screening COc1ccc(N2CCN(c3ccc(NC(=O)c4ccc5c(c4)OCO5)cc3C#N)CC2)cc1 returned 4-MU autofl 7.7e-08M*, CRE Fsk mod inconclusive, A350 fluor 7.5e-08M*, AID923 -2%, HSD17B inh -3% and HADH2 inh -7%.
For c1nnc(NCNc2nncs2)s1 the results were 4-MU autofl inactive, CRE Fsk mod 2%[7.6 µM], A350 fluor inactive, AID923 6%[11.5 µM], HSD17B inh 2%[11.4 µM] and HADH2 inh 8%[11.4 µM].
Screening O=C(O)c1cn(-c2ccc(F)cc2)c2cc(N3CCNCC3)c(F)cc2c1=O returned AID923 0% and HSD17B inh 25µM*.
Screening CC(=O)N1CCN(c2ccc(NC(=O)c3ccc4c(c3)OCO4)cc2)CC1 returned 4-MU autofl inactive, CRE Fsk mod 3%, A350 fluor inactive, AID923 -1%, HSD17B inh 7% and HADH2 inh 3%.
CCOc1ccc2nc(N3CCCC(C(=O)NCCCN4CCOCC4)C3)sc2c1 (stereo not given) was read as CRE Fsk mod -1%, AID923 -1%, HSD17B inh 1% and HADH2 inh inconclusive.
CCCn1c(-c2ccc(F)cc2)nc2c(NCCCCN(CC)CC)nc(C)nc21 was read as CRE Fsk mod 22%, AID923 -2%, HSD17B inh 25µM* and HADH2 inh -12%.
C=CCOC(=O)COc1ccc2c(C)c(C)c(=O)oc2c1C was read as CRE Fsk mod 29%, AID923 -2%, HSD17B inh 166% and HADH2 inh 60%.
Screening CCOc1ccc2[nH]c(C)c(CN3CCN(CC)CC3)c(=O)c2c1 returned 4-MU autofl inconclusive, CRE Fsk mod inconclusive, A350 fluor inconclusive, AID923 0%, HSD17B inh inconclusive and HADH2 inh 23%.
For CCOC(=O)c1c(N)sc(C(N)=O)c1C the results were CRE Fsk mod 8%, AID923 0%, HSD17B inh -12% and HADH2 inh 13µM*.
For Cc1ccc2cc(C(c3nnnn3C(C)(C)C)N3CCCC3)c(=O)[nH]c2c1C (stereo not given) the results were 4-MU autofl 1.2e-08M*, CRE Fsk mod -1%, A350 fluor 1.3e-08M*, AID923 4%, HSD17B inh -9% and HADH2 inh 1%.
CCOc1ccc(S(=O)(=O)N(C)C)cc1-c1nc2c(C(C)(C)C)nn(C)c2c(=O)[nH]1 was read as 4-MU autofl 6.8e-08M* and A350 fluor 1.1e-07M*.
`O=C(Nc1ccccc1N1CCCC1)c1ccco1` gave 4-MU autofl inactive, CRE Fsk mod -3%, A350 fluor inactive, AID923 1%, HSD17B inh 1% and HADH2 inh -11%.
Screening CC(C)C1N=C2c3ccccc3N=C(SCc3cc(=O)n4cc(Cl)ccc4n3)N2C1=O (stereo not given) returned 4-MU autofl 5e-08M*, CRE Fsk mod 1.3µM*, A350 fluor 4.7e-08M*, AID923 1%, HSD17B inh -21% and HADH2 inh -20%.
For C[C@H](NC(=O)[C@@H]1C[C@H]1[C@@H](NC(=O)OCc1ccccc1)c1ccccc1)c1ccccc1 the results were CRE Fsk mod 5%, AID923 0%, HSD17B inh 4% and HADH2 inh 14%.
`COC(=O)[C@@]1(Cc2ccccc2)[C@H]2c3cc(C(=O)N4CCCC4)n(Cc4cccc5ccccc45)c3C[C@H]2CN1C(=O)c1ccccc1` gave CRE Fsk mod 2%, AID923 2%, HSD17B inh 3% and HADH2 inh 0%.
Cc1ccc2nsnc2c1S(=O)(=O)N1CCCC1 was read as 4-MU autofl inactive, CRE Fsk mod 2%, A350 fluor inactive, AID923 0%, HSD17B inh -1% and HADH2 inh 4%.
CC(=O)c1c(C)nc2cc(Cl)ccc2c1N was read as 4-MU autofl inactive, CRE Fsk mod 10µM*, A350 fluor inactive, AID923 -2%, HSD17B inh 5% and HADH2 inh 10%.
C/C=C/Cn1c(SC)nc2c1c(=O)[nH]c(=O)n2C was read as 4-MU autofl inactive, CRE Fsk mod 10µM*, A350 fluor inactive, AID923 0%, HSD17B inh 1% and HADH2 inh inconclusive.
Screening CCc1cc2c(=O)c(-c3nc4ccccc4n3C)c(C)oc2c(CN2CCOCC2)c1O returned CRE Fsk mod inconclusive, AID923 3%, HSD17B inh inconclusive and HADH2 inh -28%[11.4 µM].
For Cc1nc(NCc2ccco2)c2oc3ccccc3c2n1 the results were 4-MU autofl inactive, CRE Fsk mod 7.9µM*, A350 fluor inactive, AID923 0%, HSD17B inh 26% and HADH2 inh -5%.
Screening Cc1noc(C)c1C(=O)Nc1ccccc1-c1ccccc1 returned 4-MU autofl inactive, CRE Fsk mod inconclusive, A350 fluor inconclusive, AID923 1%, HSD17B inh 9% and HADH2 inh 3%.
For CC(C)=CCC/C(C)=C/C=C/C1=CC2(C)CC1(C)C(/C=C(\C)CCC=C(C)C)CC2=O (stereo not given) the results were AID923 0%[11.5 µM], HSD17B inh -4%[11.4 µM] and HADH2 inh 7%[11.4 µM].
